Our source for the growth values is PubChem BioAssay (NCI).

The panel holds about 83,000 compounds, 20% with a hit somewhere; the sample as a whole holds those more often.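 In brief: 96-well plates, 48 h treatment, single concentration, percent growth endpoint.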 Active and inactive are the calls of the source. The calls were made as follows: active = growth percent below 10; inactive = the rest.

The test system of this assay is CCRF-CEM leukemia. Briefly: NCI-60 one-dose screen, 48 h (100 = growth as untreated, 0 = no growth, -100 = all killed). To be noted: 10 µM.
`COc1ccccc1Cn1cc2c(c1)-c1oncc1CC2`: the growth was 17.6% (inactive). With `CC1=NN(c2cccc(Cl)c2)C(=O)/C1=C\c1cn(-c2nc(N3CCOCC3)nc(N3CCOCC3)n2)c2ccccc12`, the growth was 100% (inactive).

Turning to `NC(=O)c1c(Nc2ccccc2)nn2cc(-c3nc4ccccc4s3)c(N)nc12`, the growth is 99.2% (inactive). Consider `COc1cc(/C(=C2/O[C@@H]([C@H]3COC(C)(C)O3)[C@H]3OC(C)(C)O[C@@H]23)c2ccc3c(c2)OCO3)cc(OC)c1OC`, for which the growth was 93.1% (inactive). As to `O=C(N/N=C/c1coc2ccccc2c1=O)c1cc2oc(-c3ccccc3)cc2[nH]1`, the growth was 103% (inactive). As to `CCCCCCCCCC[N+](C)(C)C`, the growth is -18.8% (active).

`CCCC(=O)NNc1[nH]c(-c2ccc(OC)cc2)cc1C(=O)OCC`: the growth is 5.87% (active). Turning to `O=C1c2cc([N+](=O)[O-])ccc2-c2cc(Cl)c(NC(=O)C(F)(F)F)cc21`, the growth is 96.6% (inactive). In the case of `O=C(Nc1cccc(Cn2c(=O)[nH]c3ccc(Oc4ncccn4)cc3c2=O)c1)c1ccc(Cl)cc1`, the growth was 47% (inactive). The same measure for `CC[C@H](Nc1ncnc2nc[nH]c12)c1nc2cccc(NCc3ccc(C(=O)NO)o3)c2c(=O)n1-c1ccccc1`: 88.7% (inactive).

For `C=C(C)C(C(=O)OCC)(C(=O)OCC)C(C)C`, the growth is 98.2% (inactive). In the case of `COC1=CC(c2ccc[nH]2)=N/C1=C\c1[nH]c(C)c(C(=O)CCCCC(=O)NC(C)(C)C)c1C`, the growth was 68.5% (inactive).

Take `COc1ccc(NC(=O)/C=C(C)/C=C/C=C(C)/C=C/C2=C(C)CCCC2(C)C)cc1`: the growth was 60.6% (inactive).
